Among the test systems are DU-145 prostate; K-562 leukemia; MALME-3M melanoma; MDA-MB-231 breast; RXF 393 renal; SF-268 CNS; SF-295 CNS; SF-539 CNS; UACC-257 melanoma; M14 melanoma.
Assay in all cases: NCI-60 one-dose screen, 48 h (100 = growth as untreated, 0 = no growth, -100 = all killed)
Common to all, as to details: 10 µM unless noted

This is part of a sample that, as a whole, favours compounds with a hit. Of some 83,000 tested, about 20% had one in any assay.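 Note: values are percent growth. 100 is the growth of untreated cells, values between 100 and 0 indicate rising inhibition; between -100 and 0 indicates cell death.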 Unmarked numbers belong to inactive results. The source made the active and inactive calls. Rule for the calls: active = growth percent below 10; inactive = the rest.

Experimental findings from PubChem BioAssay (NCI) are described below.

For the compound `O=C(Nc1ccc([N+](=O)[O-])cc1)C(Cl)(Cl)Cl`, the growth was 96.7% in the assay with DU-145 prostate; 98.2% in the assay on K-562 leukemia; 97.6% in the assay with MALME-3M melanoma; 95% with MDA-MB-231 breast; 116% in the assay with RXF 393 renal; 97.6% in the assay on SF-268 CNS. Moreover, the growth with SF-295 CNS is 96.9%; with SF-539 CNS, 94.2%; with UACC-257 melanoma it was 96.7%; in the assay on M14 melanoma, 94.1%.
With `Cn1cccc1C1CC(=O)N(CCC[Se]C#N)C1=O` (configuration not stated), the growth in the assay on DU-145 prostate was -76% (active); in the assay on K-562 leukemia, 16.2%; in the assay on MALME-3M melanoma it was -30.1% (active); in the assay on MDA-MB-231 breast it was -45.3% (active); in the assay on RXF 393 renal it was -48.7% (active); in the assay with SF-268 CNS, -31.8% (active). The growth in the assay on SF-295 CNS was -58.2% (active); in the assay on SF-539 CNS, -81.2% (active); in the assay with UACC-257 melanoma, -70.6% (active); in the assay on M14 melanoma, 4.09% (active).
Regarding `CN1CCC(c2c[nH]c3ccccc23)C1` (configuration not stated), the growth with DU-145 prostate is 110%; in the assay on K-562 leukemia, 109%; in the assay with MALME-3M melanoma, 112%; with MDA-MB-231 breast, 103%; in the assay with RXF 393 renal, 128%; in the assay with SF-268 CNS, 111%. The growth in the assay on SF-295 CNS is 105%; with SF-539 CNS, 127%; with UACC-257 melanoma, 55.5%; in the assay with M14 melanoma, 93%.
On to `CO[C@H](C(=O)O)[C@@H]1Cc2cc3cc(OC4CC(OC5CC(O)C(O)C(C)O5)C(O)C(C)O4)c(C)c(O)c3c(O)c2C(=O)[C@H]1OC1CC(OC2CC(OC3CC(C)(O)C(O)C(C)O3)C(O)C(C)O2)C(O)C(C)O1` (some centres not stated), for which the growth was 21.5% in the assay on DU-145 prostate; 11.8% with K-562 leukemia; -10.4% (active) in the assay on MALME-3M melanoma; 19.9% in the assay on MDA-MB-231 breast; -57.1% (active) with RXF 393 renal; 29.3% in the assay on SF-268 CNS. The growth with SF-295 CNS is 11.2%; in the assay with SF-539 CNS, -23.1% (active); with UACC-257 melanoma it was 7.77% (active); with M14 melanoma, -8.35% (active).
With `COC(=O)[C@@H](C)C[C@H](Cc1ccccc1)NC(=O)c1csc([C@@H](C[C@H](C(C)C)N(C)C(=O)[C@@H](NC(=O)[C@H]2CCCCN2C)C2CC2)OC(C)=O)n1`, the growth with DU-145 prostate was 2.33% (active); in the assay on K-562 leukemia, 9.03% (active); in the assay with MALME-3M melanoma, 63.6%; with MDA-MB-231 breast, 23%; with RXF 393 renal, 46.9%; in the assay with SF-268 CNS, 32.8%. Moreover, the growth was 9.01% (active) with SF-295 CNS, -0.629% (active) in the assay with SF-539 CNS, 58.3% in the assay on UACC-257 melanoma and 10.8% with M14 melanoma.
As for `O=C(c1ccccc1O)c1[nH]c(Cl)c(Cl)c1-n1c(C(=O)c2ccccc2O)cc(Cl)c1Cl`, the growth is 19.2% with DU-145 prostate; 6.74% (active) in the assay on K-562 leukemia; -25.5% (active) with MALME-3M melanoma; -31.7% (active) in the assay with MDA-MB-231 breast; -19.4% (active) in the assay with RXF 393 renal; 4.86% (active) in the assay with SF-268 CNS. Besides, the growth is -25.5% (active) in the assay on SF-295 CNS, 7.94% (active) in the assay on SF-539 CNS, -24.9% (active) in the assay on UACC-257 melanoma and -0.41% (active) in the assay on M14 melanoma.
As for `Clc1ccc(CSC(Cn2ccnc2)c2ccc(Cl)cc2Cl)cc1` (configuration not stated), the growth in the assay on DU-145 prostate was 68.3%; in the assay on K-562 leukemia, 10.2%; in the assay with MALME-3M melanoma, 21%; in the assay with MDA-MB-231 breast it was 64.7%; in the assay with RXF 393 renal, 15.3%; in the assay with SF-268 CNS, 50.2%. Besides, the growth with SF-295 CNS was 10.7%; with SF-539 CNS it was 44.4%; in the assay on UACC-257 melanoma, 23.1%; with M14 melanoma, 29.7%.
Turning to `c1ccc(CSC(c2ccccc2)c2ccccc2)cc1`, the growth was 121% in the assay with DU-145 prostate; 105% in the assay on K-562 leukemia; 110% in the assay on MALME-3M melanoma; 119% in the assay with MDA-MB-231 breast; 119% in the assay on RXF 393 renal; 112% in the assay on SF-268 CNS. The growth in the assay on SF-295 CNS was 114%; in the assay with SF-539 CNS, 105%; in the assay on UACC-257 melanoma it was 105%; with M14 melanoma, 99.1%.
As for `COC(=O)[C@@H](C)C[C@H](Cc1ccccc1)NC(=O)c1nc([C@@H](C[C@H](C(C)C)N(C)C(=O)[C@@H](NC(=O)[C@H]2CCCCN2C)C(C)C)OC(C)=O)sc1C(C)C`, the growth is -0.426% (active) with DU-145 prostate; 7.38% (active) in the assay with K-562 leukemia; 57.5% with MALME-3M melanoma; 2.67% (active) in the assay with MDA-MB-231 breast; 23.7% with RXF 393 renal; 22.1% with SF-268 CNS. The growth is -1.35% (active) in the assay on SF-295 CNS, -22.2% (active) in the assay on SF-539 CNS, 50.7% in the assay on UACC-257 melanoma and -26.6% (active) with M14 melanoma.
Take `Nc1cc2nc3ccccc3nc2cc1N`: the growth was 91.5% in the assay on DU-145 prostate; 59.8% in the assay with K-562 leukemia; 122% with MALME-3M melanoma; 86.9% with MDA-MB-231 breast; 81.5% with RXF 393 renal; 92.4% in the assay on SF-268 CNS. Also, the growth in the assay with SF-295 CNS is 89.8%; with SF-539 CNS, 95.4%; in the assay on M14 melanoma, 109%.
For the compound `c1ccc(COc2ccc3[nH]cc(CCN(Cc4ccccc4)Cc4ccccc4)c3c2)cc1`, the growth in the assay with DU-145 prostate is 98.8%; with K-562 leukemia, 71.1%; in the assay on MALME-3M melanoma, 91.3%; with MDA-MB-231 breast it was 83.3%; in the assay with RXF 393 renal, 91.2%; in the assay on SF-268 CNS, 92.4%. Moreover, the growth with SF-295 CNS was 91.4%; in the assay with SF-539 CNS it was 97.1%; in the assay with M14 melanoma it was 98.6%.
Regarding `OCc1ccc2c(c1)OCO2`, the growth with DU-145 prostate is 105%; in the assay on K-562 leukemia, 101%; in the assay on MALME-3M melanoma it was 97.5%; with MDA-MB-231 breast it was 102%; in the assay on RXF 393 renal, 103%; with SF-268 CNS, 100%. Besides, the growth with SF-295 CNS was 93.8%; in the assay with SF-539 CNS it was 96.1%; with M14 melanoma, 103%.
Regarding `CC(C)(C)C(=O)OCOP(=O)(OCOC(=O)C(C)(C)C)C1CCCN(O)C1=O` (configuration not stated), the growth is 20% in the assay with DU-145 prostate; 8.42% (active) with K-562 leukemia; 12.3% in the assay with MALME-3M melanoma; 5.67% (active) in the assay on MDA-MB-231 breast; -9.35% (active) with RXF 393 renal; 4.35% (active) in the assay on SF-268 CNS. Moreover, the growth is 54% in the assay on SF-295 CNS, 27.4% in the assay on SF-539 CNS, 18.9% in the assay on UACC-257 melanoma and 26.6% in the assay with M14 melanoma.
